Results on 40 compounds are retold here after ChEMBL document CHEMBL1157539, “Thousands of chemical starting points for antimalarial lead identification” (Nature, 2010).

For the assay, the system named is Plasmodium falciparum. The assay is described as follows: GSK_TCMDC: Inhibition of Plasmodium falciparum Dd2 in whole red blood cells, using parasite LDH activity as an index of growth. Test compounds present at 2uM. Format: functional.
For `COc1cc(NC(=O)c2nn(CCCN3CCC(N4CCCC4)CC3)cc2-c2ccc(Cl)c(Cl)c2)cc(OC)c1OC`, the Inhibition came out at 100%.
For `O=C(NCCCN1CCOCC1)c1ccc(-c2cccc(NC(=O)c3ccc(Cl)c(Cl)c3)c2)cc1` the value was 68%; for `CCN(CC)CCN(Cc1ccc(-c2ccc(C(F)(F)F)cc2)cc1)C(=O)Cn1c(CCc2cccc(F)c2F)cc(=O)c2c1CCCC2.O=C(O)C(O)C(O)C(=O)O`, 95%; for `Cc1c(F)cc(C(=O)NC2CC2)cc1-c1ccc2c(cnn2S(=O)(=O)c2ccc(Cl)s2)c1`, 50%.
In turn, `Cc1cc2nc(-c3ccc(C(=O)NCc4ccc(Cl)c(Cl)c4)cc3)[nH]c2cc1C` returned an Inhibition of 83%.
Then `CC(C)CC1(C(=O)OC(C)(C)C)CC(C(=O)OC(C)(C)C)C(c2cccs2)N1C(=O)c1ccc(C(C)(C)C)cc1` (stereo not given), with 100%.
Compound `CN1CCc2cc(O)c(NS(=O)(=O)c3ccc(-c4ccc(Cl)cc4)cc3)cc2CC1.Cl` yielded an Inhibition of 3%.
Take `COc1ccc2nccc(N3CCC(NCc4ccc5c(n4)NC(=O)CS5)CC3)c2n1`: the Inhibition is on record as 63%.
Consider `O=C(O)C(F)(F)F.OCC1CCN(Cc2cccc(-c3ccc(-c4nc5cc(C(F)(F)F)ccc5[nH]4)cc3)c2)CC1`, for which the Inhibition amounted to 95%.
In turn, `CNCCNCc1cccc(-c2ccc(-c3nc4cc(C(F)(F)F)ccc4[nH]3)s2)c1.O=C(O)C(F)(F)F` registered an Inhibition of 85%.
`OC(CNc1ccnc(Nc2ccc(Cl)cc2)n1)c1ccc(C(F)(F)F)cc1` (stereo not given) had an Inhibition of 94%.
Then `COc1c(C2CCN(CCCCNC(=O)c3cccc(-c4ccc(C(F)(F)F)cc4)c3)CC2)ccc2c1CCCC2`, with 45%.
For `CC(C)C[C@H](NC(=O)c1cc2ccccc2s1)C(=O)N[C@H]1CCN(Cc2ccc(OC[C@@H]3CCCN3C)c(Cl)c2)C1.O=C(O)C(F)(F)F` the value was 81%.
For `Cc1cccc2nc(-c3ccc(-c4cccc(CN5CCCC(N)C5)c4)s3)[nH]c12.O=C(O)C(F)(F)F` (stereo not given) the value was 94%; for `CCOC(=O)c1cnc2c(OC)cc(OC)c(Cl)c2c1Nc1cccc(C)c1C`, 99%.
Regarding `Cc1[nH]c(C)c(-c2ccc(-c3cccc(Cl)c3)nc2)c(=O)c1Br`, the Inhibition worked out at 96%.
For `COc1ccc(NC(=O)/C=C/c2ccccc2Cl)cc1OCCN1CCC(O)(c2ccc(Cl)c(C(F)(F)F)c2)CC1.Cl` the value was 9%; for `Cc1ccc(CNC(=O)c2cc3c(=O)n4cccc(C)c4nc3n(CCN3CCOCC3)c2=N)cc1`, 21%; for `COc1ccc(-c2ccc([N+](=O)[O-])cc2C(=O)NCC(C)Oc2ccc(C(F)(F)F)cc2)cc1` (stereo not given), 81%.
In turn, `CO/C(=C\C=C/c1cc2cc(Cl)c(Cl)cc2[nH]1)C(=O)NC1CC(C)(C)N(C)C(C)(C)C1` returned an Inhibition of 34%.
Then `COc1ccc2nccc(N3CCC(CCNCc4ccc5c(n4)NC(=O)CS5)CC3)c2c1.Cl`, with 86%; and `O=C(O)C(F)(F)F.O=S(=O)(NCCN1CCCC1)c1ccc(-c2ccc(CNCc3ccccc3)cc2)cc1`, with 28%.
For `ON=C1CCc2cc(-c3cc(-c4ccc(OC5CCNCC5)cc4)oc3-c3ccncc3)ccc21` the value was 99%; for `CN(C)Cc1cc(Nc2ccnc3cc(Cl)ccc23)ccc1O.Cl`, 100%.
Then `Br.CCC(ON1C(N)=NC(N)=NC1(C)C)c1ccc(Cl)cc1` (stereo not given), with 90%; and `CCN(CC)/C(=N\C(=N)NCCCCCCNC(=N)/N=C(\Nc1ccc(Cl)cc1)N(CC)CC)Nc1ccc(Cl)cc1`, with 96%.
With `Clc1cc(Nc2ccnc3ccc(Br)cc23)ccc1Oc1ccc2ccccc2c1Cl`, the Inhibition is given as 93%.
Then `CCCCCCCCN1CCCN(C(=O)c2cccc(NC(=O)Nc3ccc4ccccc4c3)c2)CC1.O=C(O)C(F)(F)F`, with 39%.
The compound `CN1CCN(CC(O)CNC(=O)Nc2ccc(Cl)cc2)CC1.O=C(O)C(F)(F)F` (stereo not given) returned an Inhibition of 98%.
Then `COc1cc(F)c2nccc([C@@H](O)CN3CCC(NCc4ccc5c(n4)NC(=O)CS5)C(F)C3)c2c1.Cl` (stereo not given in full), with 80%; and `CCc1c(C)c(C#N)c2nc3ccccc3n2c1NCc1ccco1`, with 90%.
For `COc1ccc(Nc2ncc(C#N)c(Nc3ccccc3C(N)=O)n2)cc1N1CCN(C)CC1.Cl` the value was 97%; for `O=C(/C=C/c1ccc(Cl)c(Cl)c1)NCCCCCN1CCCN(C(=O)Nc2cc(F)cc(F)c2)CC1`, 1%; for `CN1CCN(c2ccc(Nc3ncc(C#N)c(Nc4ccccc4C(N)=O)n3)cc2)CC1.Cl`, 93%.
Then `CC(C)C[C@H](NC(=O)c1ccc(OCCN2CCOCC2)cc1)C(=O)N[C@H](/C=N/N1CCN(C)C1=O)CCc1ccccc1`, with 65%.
Take `Cl.O=C(CNC1=NCCN1)Nc1ccc(NC(=O)Nc2ccc(NC(=O)CNC3=NCCN3)cc2)cc1`: the Inhibition is given as 75%.
Consider `COc1cccc(NC(=O)[C@H](C(C)C)n2c(=O)[nH]c3ccccc3c2=O)c1`, for which the Inhibition is recorded as 100%.
Compound `Cc1cc(Nc2ccc(C)c(Cl)c2)n2nc(C(F)(F)F)nc2n1` gave an Inhibition of 97%.
For `CN1CCN(c2ccc(Nc3nccc(-c4cnn5ncccc45)n3)cc2Cl)CC1` the value was 92%; for `O=C(O)C(F)(F)F.O=S(=O)(NCCN1CCCC1)c1cccc(-c2ccccc2CNC2Cc3ccccc3C2)c1`, 76%.

The Inhibition is the drop in the measured response relative to a control, in per cent. Low readings indicate a response near the control, high ones a response far below the control.
